High-throughput results (PubChem)
The list is not random: actives were taken first. Their share in the collection is about 4.7%.
PLK1 inh: PLK1 (human) kinase inhibition; P53350; recombinant PLK1 kinase, TR-FRET peptide phosphorylation; inhibition, % at 10 µM; hit rate 0.53% among 97,000; AID 619;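 active means inhibition of 50% or more in the single-concentration screen; inactive means inhibition below 50%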;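 further: 0% = DMSO max control and 100% = H-89 dihydrochloride min control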
Target sequence (P53350 whole entry, looked up): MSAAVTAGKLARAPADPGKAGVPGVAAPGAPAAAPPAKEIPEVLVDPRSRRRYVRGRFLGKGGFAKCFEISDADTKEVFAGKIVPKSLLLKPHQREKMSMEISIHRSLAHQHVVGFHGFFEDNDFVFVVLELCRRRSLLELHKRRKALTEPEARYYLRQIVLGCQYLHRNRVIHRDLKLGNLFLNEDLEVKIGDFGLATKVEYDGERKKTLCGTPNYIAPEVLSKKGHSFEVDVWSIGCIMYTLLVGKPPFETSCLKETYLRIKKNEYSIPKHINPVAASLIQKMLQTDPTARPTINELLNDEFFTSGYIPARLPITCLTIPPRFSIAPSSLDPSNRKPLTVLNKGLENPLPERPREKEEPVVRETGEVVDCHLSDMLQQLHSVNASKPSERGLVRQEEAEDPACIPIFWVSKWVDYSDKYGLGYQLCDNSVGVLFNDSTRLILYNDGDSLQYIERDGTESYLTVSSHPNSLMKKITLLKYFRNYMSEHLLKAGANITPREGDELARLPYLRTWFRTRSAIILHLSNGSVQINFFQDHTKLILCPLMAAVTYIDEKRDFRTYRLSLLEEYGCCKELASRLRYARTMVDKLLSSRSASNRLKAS
Cav3 T inh: inhibitors of human Cav3.2 T-type calcium channel. Cav3.2-expressing cells, Fluo-4 calcium fluorescence FDSS; active compounds read low. hit rate 4% among 100,000. B-score at 10 µM;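 active means single-dose well whose peak fluorescence ratio is a statistical outlier from its plate by either plate-standardised score or position-corrected B-score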
sdo1 growth: restores growth of sdo1-depleted yeast | S. cerevisiae sdo1-depleted JHY4D growth rescue, OD600 30 h; active compounds read high; pdr5 snq2 efflux-pump mutant strain | z-score at 10 µM | hit rate 0.21% among 140,000 | AID 817;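 active means z-score above 3 at both the 24 hr and the 30 hr optical density reads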;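 further: z-score against mean and SD of all compound wells on the same plate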
hDAT+cocaine: modulates human dopamine transporter uptake under cocaine. LLC-PK1 hDAT cells, [14C]-dopamine uptake with cocaine IC80; actives deviate in either direction. B-score at 10 µM. hit rate 1.3% among 110,000. AID 449768;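 active means Z score or B-score, a plate-position-corrected score, falls beyond the plate's 99.7% confidence bounds, in either direction; inactive means both scores lie inside the 99.7% bounds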;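 further: scored against the spread of the other compound wells on the same plate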
PLK1 PBD inh: blocks phosphopeptide binding to human Plk1 polo box domain. P53350. Plk1 PBD phosphopeptide binding, fluorescence polarization. inhibition, %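 (tested at about 20 µM)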. hit rate 0.13% among 97,000. AID 693; in the data active means inhibition above about 34%, passing the limit was not always enough
Pyk2 oligo antag: antagonists of human Pyk2 oligomerization. Q14289. hit rate 0.83% among 99,000. AID 1347419. z-score (the deposit names both 25 µM and 10 µM). Q293 cells, Pyk2 FERM NanoBiT luminescence; active compounds read low;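 active means Z-score of -3 or lower, scaled per plate to the spread of control and sample wells; inactive means z-score above -3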;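 further: negative z-score means lost luminescence so less FERM oligomerization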
An asterisk follows results filed as active; / = no result given; [ ] = another dose, or the depositor's remark.

SMILES | PLK1 inh | Cav3 T inh | sdo1 growth | hDAT+cocaine | PLK1 PBD inh | Pyk2 oligo antag
O=C(CN(c1ccc(Cl)cc1)S(=O)(=O)c1ccccc1)N1CCN(c2ccccc2)CC1 | 0.8 | -8.15* | -1 | -0.0918 | -31.5 | -1.68
CCN1C(=O)c2ccccc2S(=O)c2ccc(C(=O)N3CCCCCC3)cc21 (stereo not given) | -11.3 | / | 1.09 | / | -9.2 | /
CSc1nc(SCC(=O)NCc2ccco2)c2c3c(sc2n1)CN(C)CC3 | 9.4 | -0.347 | -0.17[11.1 µM] | -0.784 | -2.1 | -0.36
O=C(O)CCC1OC(=O)C(O)=C1c1ccccc1 (stereo not given) | / | 0.144 | / | -2.06 | / | /
CCC(=O)N1CCN(c2ccccc2NC(=O)Cc2ccccc2)CC1 | -4.2 | -4.98* | 0.54 | 0.387 | -6.1 | 0.34
Cc1ccc(CNC(=O)Cn2cccc2C(=O)c2ccccc2)cc1 | -5.7 | -4.89* | -0.43 | -0.0248 | 21.6 | -0.4
O=S(=O)(Nc1nc2ccccc2nc1Nc1cccc(S(=O)(=O)N2CCCCC2)c1)c1ccccc1 | / | / | -0.09 | / | / | /
CC[C@H](C)/C=C(C)/C=C/C(=O)Cc1cc(O)c(C)c(O)c1C=O | / | -3.64* | / | 0.166 | / | /
COc1cccc(N(C(=O)Cn2nnc(-c3ccc(C)cc3)n2)C(C(=O)NC(C)(C)C)c2c[nH]c3ccccc23)c1 (stereo not given) | -3.8 | -5.61* | 0.49 | 1.07 | -15.3 | 0.34
COc1ccccc1Cn1c(-c2ccccc2OC)nc2ccccc21 | 0.4 | -6.42* | -1.9 | -0.611 | 4.0 | -2.63
CCC(C)NC(=O)CCC(=O)Nc1ccc2nc(N3CCOCC3)cc(C)c2c1 (stereo not given) | -3.2 | 2.01 | 1.58 | 0.333 | -15.2 | 0.55
CN(C)c1oc(-c2ccccc2Cl)nc1P(=O)(c1ccccc1)c1ccccc1 | -13.6 | -7.28* | -1.28 | 1.88 | 7.3 | -1.75
CCOC(=O)CN1C(=O)N[C@@H](c2ccco2)C(C(C)=O)=C1C | / | 0.603 | / | -0.991 | / | /
O=C(c1ccccc1Nc1ccc(SC(F)F)cc1)N1CCCCC1 | -6.0 | -7.05* | -1.69 | 1.58 | 3.7 | -0.82
O=C(O)CCC(=O)NNC(=O)c1ccc(Br)cc1 | / | / | 0.93 | / | / | /
CCOc1cc(/C=N/NC(=O)c2cccnc2)ccc1OCC(=O)N1CCOCC1 | / | / | 0.66 | / | / | /
O=C(NNC(=S)NC(=O)C12CC3CC(CC(C3)C1)C2)c1ccncc1 | -7.9 | -4.25* | -2.77 | 0.159 | -5.8 | -0.86
CCN(CC)S(=O)(=O)c1cc(C)ccc1SC | / | / | -0.52 | / | / | /
O=C(NCc1ccccc1)C(c1ccc(O)cc1)N(C(=O)Cn1nnc(-c2cccs2)n1)c1ccc2c(c1)OCCO2 (stereo not given) | -9.9 | -3.42 | 0.86 | 0.871 | 15.3 | -2.79
O=C(c1ccc2c(=O)n(C3CCCC3)c(=S)[nH]c2c1)N1CCc2ccccc21 | -11.7 | -4.58* | -1.83 | -0.834 | 26.6 | 0.22
CC1(C)CC(=O)C([N+](=O)[O-])=C(NCCCC(=O)O)C1 | / | / | 0.51 | / | / | /
COc1cccc(NC(=O)CSc2nnc(-c3cccs3)n2C)c1 | -6.5 | 1.29 | 0.39 | -0.319 | 2.9 | -0.26
C[C@H](C(=O)C=[N+]=[N-])N1C(=O)c2ccccc2C1=O | -8.4 | -0.867 | 0.17 | -7.13* | 13.7 | /
COc1cc(NC(=O)CN2CCN(S(=O)(=O)c3ccc(C(C)C)cc3)CC2)cc(OC)c1 | -20.1 | -4.21* | -1.47 | 0.007 | 2.4 | -1.13
CCCCCC(=O)N1CC2(CC(c3cccc(NC(=O)COc4ccc(Cl)cc4)c3)=NO2)C[C@@H]1C(N)=O (stereo not given in full) | / | -1.13 | / | 3.13* | / | /
SMILES | PLK1 inh | Cav3 T inh | sdo1 growth | hDAT+cocaine | PLK1 PBD inh | Pyk2 oligo antag
c1ccc(Cc2nc3ccccc3n2Cc2ccccc2)cc1 | -10.6 | -4.34* | -2.17 | 1.16 | 9.6 | -0.49
C=CCn1c(CSCc2ccccc2)nnc1SCC(=O)N1CCN(c2ccccc2)CC1 | / | / | -0.61 | / | / | /
O=C(NCc1ccc(F)cc1)c1cc2c(s1)CCCC2 | -13.0 | -6.3* | -0.39 | 0.935 | -8.1 | -0.02
Cc1ccc2cc(C(c3nnnn3C3CCCC3)N3CCN(c4ccc(F)cc4)CC3)c(=O)[nH]c2c1 (stereo not given) | -11.3 | -5.35* | -0.99 | 3.73* | -4.4 | 2.65
O=C(CSc1nnc2c(Cl)cc(Cl)cn12)N1CCN(c2ccc(F)cc2)CC1 | / | / | -0.19 | / | / | /
Cc1ccc(Cn2nc(C)c(NC(=O)c3cc(-c4ccco4)on3)c2C)cc1 | 0.0 | / | -1 | / | 12.0 | -0.42
